The values below come from ChEMBL document CHEMBL4513151, “CO-ADD screening of Institut Català d'Investigació Química (Spain) compounds”.

“And” between values parts separate entries of the source, which are not always exact repeats. Equal entries are not always repeated. Potency and affinity values are given separately.

One assay has as its system Klebsiella pneumoniae. The following applies: Concentration 32 ug.mL-1, ASSAY_TEST Inhibition of Bacterial Growth, detection method Absorption (OD600), MEDIA CAMHB, plate type 384well, NBS, CORNING #3640, time 18 hr.
The subject of another assay is Candida albicans. The settings on record: 32 ug/mL.
A further assay has as its system Cryptococcus neoformans. The settings on record: Concentration 32 ug.mL-1, ASSAY_TEST Inhibition of Fungal Growth, detection method Resazurin, Absorption (OD600-OD570), plate type 384well, NBS, CORNING #3640.

For orientation: Inhibition means the drop in the measured response relative to a control, in per cent. In the case of `C=C1CC(COC)(COC)C[C@@H]1[C@@H](Nc1ccc(Br)cc1)c1ccccc1`, the Inhibition in the assay with Klebsiella pneumoniae was 12.17%; in the assay on Candida albicans, 5.3%; in the assay with Cryptococcus neoformans, -62.06%.

For `C[C@]12CC[C@@](c3ccccc3)(O1)[C@H]1C=C[C@H](OC(=O)c3ccccc3)[C@H]12`, the Inhibition was -1.59% and 4.39% in the assay with Candida albicans; -55.26% and -63.64% in the assay with Cryptococcus neoformans (32 ug/mL).

For the compound `C[C@]12CC[C@@](C)(O1)[C@H]1C=C[C@H](OC(=O)c3ccccc3)[C@H]12`, the Inhibition is 15.14% in the assay with Klebsiella pneumoniae, 5.91% in the assay on Candida albicans and -25.36% with Cryptococcus neoformans.

`C[C@]12CC[C@@](C3CCCC3)(O1)[C@H]1C=C[C@H](OC(=O)c3ccccc3)[C@H]12`: the Inhibition with Klebsiella pneumoniae is 19.59%; in the assay on Candida albicans, 4.96%; in the assay on Cryptococcus neoformans, -56.17%.

Regarding `C=C1CC(C(=O)OC)(C(=O)OC)C[C@@H]1[C@H](c1ccccc1)n1ccc2ccc(Cl)cc21`, the Inhibition was 17.79% in the assay with Klebsiella pneumoniae, 3.75% with Candida albicans and -67.72% in the assay with Cryptococcus neoformans.

Consider `C[C@]12CC[C@@](c3ccc(C(F)(F)F)cc3)(O1)[C@H]1C=C[C@H](OC(=O)c3ccccc3)[C@H]12`, for which the Inhibition is 10.18% and 19.4% in the assay with Klebsiella pneumoniae (32 ug/mL); -0.5% and 4.46% in the assay with Candida albicans.

As for `C=C1CC(C(=O)OC)(C(=O)OC)C[C@@H]1[C@H](c1ccccc1)n1ccc2ccccc21`, the Inhibition is 21.67% in the assay on Klebsiella pneumoniae, -0.58% in the assay with Candida albicans and -68.85% in the assay with Cryptococcus neoformans.

`C[C@]12CC[C@@H](O1)[C@H]1C=C[C@H](OC(=O)c3ccccc3)[C@H]12`: the Inhibition in the assay on Klebsiella pneumoniae is 19.45%; in the assay with Candida albicans, 6.1%; in the assay on Cryptococcus neoformans it was -82.89%.

As to `C=C1CC(C(=O)OC)(C(=O)OC)C[C@@H]1[C@@H](NS(=O)(=O)c1ccc(C)cc1)c1ccccc1`, the Inhibition was 18.19% in the assay with Klebsiella pneumoniae, 0.13% in the assay with Candida albicans and -29.89% in the assay with Cryptococcus neoformans.
